This is one part of a sample in which hits are shown more often than they occur.
LmPK inhibitor: inhibitors of Leishmania mexicana pyruvate kinase. purified LmPK, Kinase-Glo ATP luminescence, 1 h. Potency, µM (titrated, usually from 57.5 µM), inactives show at the top dose activity change, negative = inhibition, hits mostly inhibitors. AID 1721. 0.37% of 290,000 active. Q27686; also: potency is read from the fitted curve at half-maximal effect; % is scaled to controls: 0 for no effect and ±100 for the full control effect
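qHTS format; LmPK 0.1 nM; substrates PEP 0.5 mM and ADP 0.1 mM. One-hour room-temperature incubation, then coupled luciferase luminescence; 0.5 nM enzyme wells mark activation.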
Tb PYK inh: blocks Trypanosoma brucei pyruvate kinase | Q57TT1 | TbPYK enzyme, Kinase-Glo Plus ATP luminescence, 45 min | Potency, µM (titrated, usually from 76.8 µM), inactives show top-dose activity, negative = inhibition, hits mostly inhibitors | 0.12% of 410,000 active | AID 624173; also: potency is read from the fitted curve at half-maximal effect; % is scaled to controls: 0 for no effect and ±100 for the full control effect; nearly all actives have a fitted effect of over 50% in size
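TbPYK + substrate in 50 mM TEA pH 7.2, 100 mM KCl, 10 mM MgCl2, 0.05% BSA, 0.01% Tween-20; cpd pinned; ADP 130 uM final; 45 min RT; Kinase-Glo Plus 10 min; luminescence endpoint.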
FBPA Giardia inh: inhibitors of Giardia lamblia fructose-1,6-bisphosphate aldolase. A8B2U2. purified Giardia FBPA. Potency, µM (series often up to 59.6 µM), inactives show top-dose activity, negative = inhibition, actives largely listed as inhibitors. 0.71% of 290,000 active. AID 2451; also: potency is read from the fitted curve at half-maximal effect; % is scaled to controls: 0 for no effect and ±100 for the full control effect; nearly all actives have a fitted effect of over 55% in size
Target sequence (A8B2U2 whole entry, looked up): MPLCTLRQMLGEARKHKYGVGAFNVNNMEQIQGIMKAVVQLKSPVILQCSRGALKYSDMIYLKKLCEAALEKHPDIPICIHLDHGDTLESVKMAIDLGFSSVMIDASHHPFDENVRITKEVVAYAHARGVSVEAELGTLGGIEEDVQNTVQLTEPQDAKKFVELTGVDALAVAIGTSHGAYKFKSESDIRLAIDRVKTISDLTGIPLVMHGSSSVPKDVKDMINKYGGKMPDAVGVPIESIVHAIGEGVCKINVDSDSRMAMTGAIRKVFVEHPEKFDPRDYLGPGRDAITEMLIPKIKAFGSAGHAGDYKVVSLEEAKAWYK
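40 nM FBPA preincubated 10 min at RT with compound (up to 57.5 uM final), then substrate plus GAPDH/TPI/NAD/arsenate coupling and diaphorase/resazurin added. Fluorescence read after 20 min at RT, 525/598 nm.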
Shiga inhibitor: Shiga toxin inhibition; Vero cells, Shiga toxin protein synthesis inhibition reporter; 9.2% of 290,000 active; inhibition, % at 38.7 µM; in the data active = inhibition mostly above about 28%, no sharp cut-off; inactive = mostly below about 43%; also: 0% is about no effect
RE007 growth inh: less growth of the S. pombe RE007 Vpr strain. Potency, µM (top dose mostly 92.2 µM), inactives show at the highest dose activity change, negative = less growth, hits mostly inhibitors. 0.21% of 360,000 active. S. pombe RE007 Vpr strain, BacTiter-Glo ATP luminescence, 24 h. AID 651644; active = well fitted falling curve with a large enough effect; inconclusive = small, poorly fitted or top-dose-only effect; inactive = no such curve, though single readings can be large or run the other way; also: potency is read from the fitted curve at half-maximal effect; % is scaled to controls: 0 for no effect and ±100 for the full control effect; nearly all actives have a fitted effect of over 50% in size
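Fission yeast strain RE007, carrying one chromosomally integrated HIV-1 vpr copy, was seeded at OD 0.01 in PMG+AL medium with 23 nL pinned compound. After 24 h at 30 °C and 99% humidity, viability was read by BacTiter-Glo luminescence.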
CHX counter: counter-screen for Shiga toxin inhibitors: cycloheximide protein synthesis inhibition; cell reporter, cycloheximide protein synthesis inhibition counterscreen; max response, %; 12% of 300,000 active; in the data active = max response mostly above about 13%, no sharp cut-off; inactive = mostly below about 14%; also: read at 38.3 µM for the half of the compounds with a filed dose; 0% is about no effect
The depositor's hits bear a star; ? = inconclusive; . = not tested or not shown; [ ] = dose if it differs, or a comment. Unless noted, calls follow the shape of the dose curve; as a rule, active = well fitted curve in the direction sought with a large enough effect; inconclusive = small, poorly fitted or top-dose-only effect, or another doubt; inactive = no such curve, though single readings can be large; an effect the other way counts as inactive or inconclusive.

SMILES	LmPK inhibitor	Tb PYK inh	FBPA Giardia inh	Shiga inhibitor	RE007 growth inh	CHX counter
O=C1C=CC(=Nc2ccc3c(c2)C(=O)c2ccccc2-3)O1	.	-29%	.	.	?	.
CCc1ccc2nc(N(CCN(C)C)C(=O)c3ccc4ncsc4c3)sc2c1	-6%	-25%	.	117*	9%	68*
Cc1ccc(CNC(=O)CNS(=O)(=O)c2cccs2)cc1	.	0%	.	.	.	.
O=C(Nc1ccccc1N1CCOCC1)c1cc2ccccc2o1	1%	4%	10%	28	6%	12
Cc1nnc(SCC(=O)NCc2ccccc2F)c2nn(-c3ccc(Cl)cc3)c(C)c12	.	6%	.	-1	.	-13
Cn1c(=O)n(C/C=C/c2ccccc2)c(=O)c2c1nc1n2CCN1c1ccccc1	.	-4%	.	.	.	.
C[C@H](CO)N1C[C@H](C)[C@@H](CN(C)C(=O)Nc2ccc(C(F)(F)F)cc2)Oc2ccc(NC(=O)Cn3cnnn3)cc2C1=O	.	1%	.	.	0%	.
O=C(NC1CCCCC1)c1cc2nc3c(c(C(F)(F)F)n2n1)CCCC3	0%	-6%	-7%	79*	-9%	45*
c1ccc(COC(CN2CCCCCC2)CN2CCCCCC2)cc1	-5%	-7%	-19%	20	-19%	-1
CCCCC/C=C\C/C=C\CCCCCCCC(=O)NCC(=O)O	.	.	15%	.	.	.
CCn1cc(C(=O)NC(=S)Nc2ccccc2Br)cn1	-1%	3%	-20%	41*	4%	23*
COc1cccc(C(=O)NCCSc2ccc(C)cc2)c1	2%	-10%	32%	19	-7%	21*
Cc1cccc(NC(=O)CSc2ncnc3nc[nH]c23)c1	-1%	-7%	-5%	17	-8%	-1
O=C(N=C1c2ccccc2CN1c1ccccc1)c1cccc([N+](=O)[O-])c1	0%	3%	-5%	35	4%	18*
Cc1ccc(C(O)c2ncc(-c3ccc(Cl)cc3)[nH]2)cc1 (stereo unspecified)	.	-8%	.	.	-17%	.
CCOc1ccc(-n2nc(CO)c(C(=O)NCCCc3ccccc3)n2)cc1	.	3%	.	.	.	.
Cc1cc(C)c(S(=O)(=O)N2CCOC2CNC(=O)C(=O)NCCN2CCOCC2)c(C)c1 (stereo unspecified)	-6%	3%	-5%	-1	-2%	-2
CN(C)S(=O)(=O)c1cccc(C(=O)OCC(=O)Nc2ccc3c(c2)OCCO3)c1	.	2%	.	.	10%	.
CC(=O)N1CCc2cc(S(=O)(=O)N3CCCCCC3)ccc21	-11%	-3%	.	-12	-8%	-1
c1ccc(Nc2c(-c3ccco3)nc3ccccn23)cc1	1%	0%	-8%	-2	-18%	16
Cc1nc(-c2ccccc2)sc1C(=O)Nc1ccccc1F	2%	-1%	4%	29	19%	46*
Clc1ccc(-c2noc(CN3CCOCC3)n2)cc1	3%	-9%	4%	68*	-2%	57*
COc1ccc(OCC(O)CN(CC(O)COc2ccc(OC)cc2)c2cccc(O)c2)cc1 (stereo unspecified)	-9%	4%	.	18	6%	19*
COc1ccc(CNC(=O)c2ccc(-c3nc(CSc4ccc(C)cc4)c(C)o3)cc2)c(OC)c1	.	-1%	.	.	.	.
COc1cc(CO)c(Br)cc1OCC(=O)Nc1ccccc1C	-1%[11.5 µM]	0%	-4%	29	1%	32*
SMILES	LmPK inhibitor	Tb PYK inh	FBPA Giardia inh	Shiga inhibitor	RE007 growth inh	CHX counter
O=C(NN1CC(C(=O)OCc2ccc(Cl)cc2Cl)CC1=O)c1ccccc1 (stereo unspecified)	-5%	8%	.	23	-1%	4
CC12CCC=CC1C(c1ccoc1)N(Cc1ccccc1)C2=O (stereo unspecified)	.	.	11%	16	.	-2
Cc1ccc(C(=O)NCCc2ccccc2)cc1N1CCCC1=O	-8%	0%	.	26	4%	13
Cc1ccc(-n2ncc3c(=O)n(CC(=O)N(C)C)cnc32)cc1	0%	8%	3%	8	1%	-3
Cc1nonc1CC(=O)NC1CC(C)(C)Cc2c1cnn2-c1ccc(F)cc1 (stereo unspecified)	-6%	-3%	.	33*	2%	14*
O=C(COC(=O)c1ccc2c(c1)OCO2)Nc1ccccc1	-6%	-4%	-1%	41*	23%	13*
Cc1nn(C)c2c1c(C(F)(F)F)cc(=O)n2C(C)C(=O)N1CCN(c2ccccc2)CC1 (stereo unspecified)	.	0%	.	.	.	.
Fc1ccccc1SCc1nnc(-c2ccccc2Br)o1	-17%	32µM*	-4%	141*	10%	53*
CC(=O)Nc1ccc(S(=O)(=O)N(C)c2ccc(O)cc2)cc1	-1%	15%	3%	-4	12%	5
Cc1ccc(C(c2nnnn2CCc2ccccc2)N2CCC(C)CC2)cc1 (stereo unspecified)	3%	3%	-17%	21	-24%	15*
C/C(=N\NC(=O)c1ccc([N+](=O)[O-])c(C)c1)c1ccccc1Cl	2%	-3%	-5%	57*	5%	28*
CCCn1nc(C(=O)NNC(=O)c2cccc(C)c2)c2ccccc2c1=O	.	-11%	.	.	-14%	.
C=CCn1c(=NC(=O)C2CC2)sc2cc(NC(C)=O)ccc21	9%	2%	-2%	42	-4%	28*
CC(C)=Cc1oc2ccc([N+](=O)[O-])cc2c1N1CCOCC1	-2%	-11%	-1%	65*	-17%	21*
O=C(Nc1cc(N2CCOCC2)ncn1)c1ccccc1	-5%	-2%	-2%	41	-1%	16*
CC(=O)Nc1cccc(-c2cn3ccc(C)cc3n2)c1	?	-3%	-21%	89*	-12%	44*
Fc1ccccc1CNc1ccc(Cl)cc1	-7%	2%	1%	50*	1%	28*
CSc1ccc(CN(C)CC(=O)Nc2ccc(C)cc2Br)cc1	-2%	9%	4%	13	-3%	-3
O=[N+]([O-])c1ccc2nc(C(O)C(O)c3nc4ccc([N+](=O)[O-])cc4[nH]3)[nH]c2c1 (stereo unspecified)	15%	-3%	-16%	.	5%	22*
Cc1ccc(S(=O)(=O)N(Cc2nc(-c3cccc(C)c3)no2)C2CCCCC2)cc1	.	1%	.	.	.	.
Clc1ccccc1-c1cc(NCc2cccnc2)ncn1	.	.	1%	.	.	.
CC(=O)OCC(NC(=O)C(CCCCNC(=O)OCc1ccccc1)NC(=O)OC(C)(C)C)C1OC(n2cc(C)c(=O)[nH]c2=O)C(OC(C)=O)C1OC(C)=O (stereo unspecified)	.	.	0%	-7	.	-2
Cc1cccc(NC(=S)N=Nc2c(O)n(CN3CCOCC3)c3ccccc23)c1C	7%	4%	4%	-7	?	1
COc1ccc(OC)c(NC(=O)c2cnn(-c3ccccc3)c2C)c1	-5%	-4%	-3%	27	-12%	8
CCOC(=O)c1c(C)oc2c1c(C(c1cccnc1)N1CCN(C)CC1)c(O)c1ccccc12 (stereo unspecified)	-4%	.	?	156*	.	53*
